Where “and” joins values, the source holds several entries; their conditions need not be identical. Equal entries are not always repeated. Results filed as inconclusive are left out. Calls of active or inactive are those of the source. Calls come from the whole dose curve; as a rule, active = well fitted curve in the direction sought with a large enough effect; inconclusive = small, poorly fitted or top-dose-only effect, or another doubt; inactive = no such curve, though single readings can be large; an effect the other way counts as inactive or inconclusive.

This passage reports Potency and outcome results from PubChem BioAssay (NCATS).

The test system of experiment [1] is Zika virus NS2B-NS3 protease. In words: Primary screen GU AMC qHTS for Zika virus inhibitors (AID 1347154). Note: nearly all actives have a fitted effect of over 70% in size. Note: potency is the fitted concentration of half-maximal effect. A digest of the protocol:
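Unlinked Zika NS2B hydrophilic domain–NS3 protease complex at 25 nM in 10 mM Tris-HCl pH 8.0, 0.01% Tween 20, with an AMC peptide substrate. Fluorescence change (340/450 nm) over 15 min at room temperature, normalized to controls, fitted to 4-parameter Hill.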

Experiment [2] has as its system Zika virus NS2B-NS3 protease (linked construct). Kind of experiment: Confirmatory screen NINDS AMC qHTS for Zika virus inhibitors (AID 1347152). Note: potency is the fitted concentration of half-maximal effect; nearly all actives have a fitted effect of over 70% in size. A digest of the protocol: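 Linked NS2B-NS3 protease, 1 nM, in 10 mM Tris-HCl pH 8.0, 0.01% Tween 20; compounds preincubated 15 min at room temperature. Nle-KRR-AMC 10 microM (Km 18.3 µM); 15-min fluorescence change (340/450 nm) fitted to 4-parameter Hill.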
A general note: qHTS replaces the single test concentration by a dilution series.

In experiment [3] the test system is Zika virus NS2B-NS3 protease (unlinked complex). Kind of experiment: Confirmatory screen GU AMC qHTS for Zika virus inhibitors (AID 1347153).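 For Potency: enzyme at 25 nM with substrate at 10 µM below its Km of 18.3 µM; potency is the fitted concentration of half-maximal effect.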 Note: nearly all actives have a fitted effect of over 70% in size. A digest of the protocol:
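Compounds were preincubated 15 min at room temperature with 25 nM noncovalent NS2B-NS3 protease at pH 8.0; AMC substrate added at 10 microM and 15-min fluorescence gain (340/450 nm) converted to percent inhibition, fitted 4-parameter.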

The nature of experiment [4]: Vero cells viability qHTS for Zika virus inhibitors (AID 1347167). A digest of the protocol: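 Cells seeded at 2.5 x 10^5 cells/mL in DMEM with 4% FBS and attached overnight at 37 degrees C, then exposed to compound for 24 to 48 hours. Viability read as ATP content by CellTiter Glo luminescence.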
Experiment [5] can be described thus: Confirmatory screen NINDS Rhodamine qHTS for Zika virus inhibitors (AID 1347161). Note: nearly all actives have a fitted effect of over 60% in size. Note: potency is the fitted concentration of half-maximal effect. A digest of the protocol: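 Single-chain NS2B-NS3 protease, 25 nM, pH 8.0; compounds preincubated 15 min. Activity: Rhodamine110 release from 1.5 microM substrate over 15 min, room temperature, data fitted to 4-parameter Hill.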
Experiment [6] has as its system Zika virus NS2B-NS3 protease (linked). In words: 384 well plate NINDS AMC confirmatory qHTS for Zika virus inhibitors (AID 1347163).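 Note: linked protease at 5 30 or 60 nM final depending on run; fluorescence of AMC released from Ac-VKTGKR-AMC peptide cleaved by the protease; top concentration of the series differs between compounds; nearly all actives have a fitted effect of over 50% in size.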 Summed up:
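Linked NS2B-NS3 protease (final 5 nM, 30 nM or 60 nM) was preincubated with compounds (final up to 1 mM) for ~15 minutes. Ac-VKTGKR-AMC substrate (final 30 microM) then reacted for 25 minutes at room temperature in the dark. Fluorescence (ex 355/em 460 nm) was normalized to no-enzyme and no-inhibitor controls.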

Experiment [7] deals with Zika virus NS2B-NS3 protease (linked construct). Kind of experiment: 384 well plate NINDS Rhodamine confirmatory qHTS for Zika virus inhibitors (AID 1347164).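 Note: fluorescence from protease cleavage of Ac-LKRR-rhodamine 110 substrate; top concentration of the series differs between compounds; nearly all actives have a fitted effect of over 65% in size.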 A digest of the protocol:
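Linked NS2B-NS3 protease (final 5, 30 or 60 nM) preincubated ~15 minutes with compounds, then 10 microM Ac-LKRR-Rhodamine 110 added. Fluorescence (485/538 nm) read after 25 minutes at room temperature, normalized to no-enzyme and no-inhibitor controls.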

Experiment [8] is described as follows: qHTS to identify inhibitors of the type 1 interferon - major histocompatibility complex class I in skeletal muscle: primary screen against the NCATS Mechanism Interrogation Plate v5.0 (MIPE) Libary (AID 1347411). Note: nearly all actives have a fitted effect of over 65% in size. Summed up:
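Luminescence from HiBiT-tagged endogenous HLA-B*08:01 served as the MHC class I read-out. CRISPR-engineered C25cl48 human myoblasts received 4.0 ng/ml IFN-beta plus compound for 24 hrs, with an 11-point, 1:3 series topping at 46 uM final.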

The nature of experiment [9]: qHTS to identify inhibitors of the type 1 interferon - major histocompatibility complex class I in skeletal muscle: primary screen against the NCATS Pharmaceutical Collection (AID 1347407).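 Note: luminescence of HiBiT knocked into endogenous HLA-B as interferon-induced MHC class I level.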 A digest of the protocol: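 Immortalized human myoblasts (C25cl48) with HiBiT knocked into endogenous HLA-B*08:01 were stimulated with 4.0 ng/ml IFN-beta and treated with compounds ([…] top 46 uM) for 24 hrs at 37 C. HiBiT lytic luminescence read.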

Experiment [10] can be described thus: Tertiary RLuc qRT-PCR qHTS assay for Zika virus inhibitors (AID 1347169). Note: top concentration of the series differs between compounds; nearly all actives have a fitted effect of over 55% in size. A digest of the protocol:
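Vero cells (1,000/well) infected with recombinant ZIKV-RLuc (Cambodian) at MOI 1-2 after compound addition, 48-72 hrs at 37 degrees C. Live-cell Renilla luciferase substrate added; luminescence read after 1-1.5 hrs.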

Experiment [11] can be described thus: qHTS to identify inhibitors of the type 1 interferon - major histocompatibility complex class I in skeletal muscle: primary screen against the NCATS LOPAC collection (AID 1347405).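 Note: lytic HiBiT luminescence reporting HLA-B protein level.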 Summed up:
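Luminescence from HiBiT fused to endogenous HLA-B in CRISPR-engineered human myoblasts served as the read-out. Cells received 4.0 ng/ml IFN-beta plus compound (seven concentrations, 1:4.3 steps, highest 46 uM final) for 24 hrs before lytic detection.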

Experiment [12] in a line: qHTS for inhibitors of adenylyl cyclases using a fission yeast platform: a pilot screen against the NCATS LOPAC library (AID 1347410). A digest of the protocol:
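S. pombe CHP2027 (AC9-GNAS-PDE4D2) carrying PKA-repressed fbp1-GFP, incubated 18 h at 30C in EMM with LOPAC compounds at up to 57 uM. GFP gain-of-signal read by laser scanning cytometry; DMSO negative control.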

In experiment [13] the target is Protein phosphatase 1D (Homo sapiens) (UniProt O15297). In words: RapidFire Mass Spectrometry qHTS Assay for Modulators of WT P53-Induced Phosphatase 1 (WIP1) (AID 1347424).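 Note: amount of dephosphorylated VEPPL-S-QETFS peptide product formed by WIP1; series mostly up to about 63 µM.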 A digest of the protocol: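 10 nM WIP1 preincubated with compounds 1 hr at room temperature in pH 7.5 Tris buffer with 30 mM MgCl2, 1 mM TCEP; 2 uM VEPPL-pS-QETFS phosphopeptide for 5 min, formic acid quench; dephosphorylated product quantified by RapidFire MS against labelled standard.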

The nature of experiment [14]: Validation qHTS assay for inhibitors of Activation Induced Cytidine Deaminase (AID): UDG Counterscreen signal (AID 1347427). Summed up:
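Counterscreen read of UDG activity (2 U/mL, 4/3x) in the FRET deamination format with AID (1 uM, 4/3x), DJC20/DJC23 substrates (250 nM, 4x), 4 h at room temperature. NaOH stop, fluorescence at 560 ex/665 em.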

Experiment [15] in a line: Confirmatory screen GU Rhodamine qHTS for Zika virus inhibitors qHTS (AID 1347157). Note: nearly all actives have a fitted effect of over 70% in size. Note: potency is the fitted concentration of half-maximal effect. A digest of the protocol:
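Buffer 10 mM Tris-HCl pH 8.0, 0.01% Tween 20. Unlinked protease 25 nM; compound preincubation 15 min, RT, protected from light. Substrate Rhod110, 1.5 microM; ~15% conversion in 15 min.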

Experiment [16] concerns Zika virus NS2B-NS3 protease (unlinked complex). In words: Primary screen GU Rhodamine qHTS for Zika virus inhibitors: Unlinked NS2B-NS3 protease assay (AID 1347159). Note: nearly all actives have a fitted effect of over 60% in size. Note: potency is the fitted concentration of half-maximal effect. A digest of the protocol: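 Percent inhibition derives from the 15-min fluorescence change (ex 480, em 540 nm), normalized to no-enzyme and no-inhibitor wells. Reactions contained 25 nM NS2B-NS3 complex and 1.5 microM substrate in 10 mM Tris-HCl pH 8.0.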

For experiment [17], the system named is Zika virus NS2B-NS3 protease (linked construct). In words: Primary screen NINDS Rhodamine qHTS for Zika virus inhibitors (AID 1347160). Note: nearly all actives have a fitted effect of over 55% in size. A digest of the protocol:
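In 10 mM Tris-HCl pH 8.0 containing 0.01% Tween 20, linked NS2B-NS3 protease (25 nM final) is exposed to test compounds for 15 min. Cleavage of 1.5 microM Rhodamine110 substrate is tracked by fluorescence over 15 min.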

Chain of Protein phosphatase 1D (Homo sapiens) (O15297 whole entry, looked up): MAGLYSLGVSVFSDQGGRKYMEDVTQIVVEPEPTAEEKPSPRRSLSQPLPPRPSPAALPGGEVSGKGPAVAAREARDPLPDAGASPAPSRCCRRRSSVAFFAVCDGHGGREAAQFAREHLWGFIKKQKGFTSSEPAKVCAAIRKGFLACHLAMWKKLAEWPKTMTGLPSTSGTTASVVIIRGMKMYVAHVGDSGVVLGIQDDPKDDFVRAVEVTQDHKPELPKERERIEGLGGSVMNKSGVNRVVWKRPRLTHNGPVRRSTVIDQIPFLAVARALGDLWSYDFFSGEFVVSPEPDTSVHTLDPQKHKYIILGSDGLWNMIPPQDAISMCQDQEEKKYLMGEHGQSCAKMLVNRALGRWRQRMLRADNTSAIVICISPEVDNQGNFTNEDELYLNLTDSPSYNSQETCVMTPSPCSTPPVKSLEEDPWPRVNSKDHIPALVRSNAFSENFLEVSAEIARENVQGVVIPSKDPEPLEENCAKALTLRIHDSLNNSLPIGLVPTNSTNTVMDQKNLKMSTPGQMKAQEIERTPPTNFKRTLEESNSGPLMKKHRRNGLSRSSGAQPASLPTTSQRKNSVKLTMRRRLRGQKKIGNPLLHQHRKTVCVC

On to `COc1ccc(C2=N[C@H](c3ccc(Cl)cc3)[C@H](c3ccc(Cl)cc3)N2C(=O)N2CCNC(=O)C2)c(OC(C)C)c1`, for which, in experiment [1], the Potency entry is “inactive”.

For the molecule `COc1ccc(-c2ccc3c(N4CCOCC4)nc(N4C[C@@H](C)O[C@@H](C)C4)nc3n2)cc1CO`, the Potency in experiment [2] was 27.1 µM (active); in experiment [3] it was 27.1 µM (active); in [1] it was 19.2 µM (active). Also, the call in experiment [4] was inactive.

With `CCOc1ccc(Cc2cc([C@@H]3O[C@H](CO)[C@@H](O)[C@H](O)[C@@H]3O)ccc2Cl)cc1`, in experiment [1], the Potency result is “inactive”.

Regarding `CC(C)c1onc(-c2c(Cl)cccc2Cl)c1COc1ccc(/C=C/c2cccc(C(=O)O)c2)c(Cl)c1`, the Potency in [2] is 24.1 µM (active); in experiment [3], 24.1 µM (active); in experiment [1], 6.7 µM (active); in experiment [5], 2.47 µM (active). Also, the Potency result in [6], in experiment [7] and in experiment [8] was “inactive” throughout.

On to `CCCc1nc2c(C)cc(-c3nc4ccccc4n3C)cc2n1Cc1ccc(-c2ccccc2C(=O)O)cc1`, for which the values for the Potency in experiment [2] and in experiment [5] were 21.5 µM (active) and 13.9 µM (active), respectively. Moreover, the Potency entry in [3], in experiment [1] and in [8] was “inactive” each time. The molecule was called inactive in experiment [4] and in experiment [9].

Take `CCn1cc(C(=O)O)c(=O)c2cc(F)c(N3CCNC(C)C3)c(F)c21` (stereo unspecified): the Potency in experiment [2] is 24.1 µM (active) and 27.1 µM (active); in experiment [1], 29.9 µM (active). Further, the Potency result in experiment [5], in [10], in [11], in experiment [8] and in [13] was “inactive” in each case. For the same molecule, the call in experiment [4], in experiment [9], in experiment [12] and in experiment [14] was inactive.

Regarding `COCCNCCCn1c(C(=O)CF)c(-c2ccc(C)cc2)c2c(N)ncnc21`, the Potency entry in [1] is “inactive”.

In the case of `OCCn1cc(-c2cnc3nnn(Cc4ccc5ncccc5c4)c3n2)cn1`, the Potency result in [1], in experiment [15], in experiment [17] and in experiment [8] was “inactive” each time. The Potency in experiment [16] is 50.1 µM (active).

Consider `CCOc1ccn(-c2ccc(F)cc2)c(=O)c1C(=O)Nc1ccc(Oc2ccnc(N)c2Cl)c(F)c1`, for which the Potency result in experiment [1], in [16], in [17] and in experiment [8] was “inactive” each time.

Take `CN(C(=O)c1ccc(F)cc1C(F)(F)F)C1CCN(c2nnc(-c3ccnn3C)c3ccccc23)CC1`: the Potency result in [1], in experiment [16], in experiment [17] and in [8] was “inactive” in each case.

As for `COc1cc2c(cc1OC)CN(CCc1ccc(NC(=O)c3cccc4c(=O)c5cccc(OC)c5[nH]c34)cc1)CC2`, the Potency entry in experiment [1], in experiment [17], in [10] and in experiment [8] was “inactive” each time. Further, the Potency in experiment [15] was 44.1 µM (active); in experiment [16] it was 39.8 µM (active); in experiment [5], 55.5 µM (active).

Regarding `COc1ccc(CCN2CCN(CCCc3ccccc3)CC2)cc1OC`, the Potency entry in experiment [1], in experiment [16], in experiment [17] and in [8] was “inactive” in each case.

`CCCc1nn(C)c2c(=O)[nH]c(-c3cc(S(=O)(=O)N4CCN(C)CC4)ccc3OCC)nc12`: the Potency result in [1], in [16], in [17], in experiment [11], in [8] and in experiment [13] was “inactive” each time. Also, the call in experiment [9] and in [12] was inactive.

For the molecule `COc1cc(Nc2ncc3c(n2)-c2ccc(Cl)cc2C(c2c(F)cccc2OC)=NC3)ccc1C(=O)O`, the Potency entry in experiment [1] and in experiment [17] was “inactive” in each case. For the same molecule, the Potency in [16] was 20 µM (active).

Regarding `N#CC[C@H](C1CCCC1)n1cc(-c2ncnc3[nH]ccc23)cn1`, the Potency in experiment [1] was 24.1 µM (active). Besides, the Potency result in experiment [16], in [17] and in experiment [8] was “inactive” throughout.
